Assay outcomes (PubChem)
Shown are actives, neighbours in structure and some others; about 1.7% of the full set was active somewhere.
CCHFV vOTU inh: CCHFV vOTU protease inhibitors, primary screen, biochemical, Pep-AMC substrate, fluorescence; Crimean-Congo hemorrhagic fever virus L polyprotein viral ovarian tumor (vOTU) protease …; inhibition, % at 11.5 µM; hit rate 0.55% among 370,000; in the data active means inhibition above about 30%; further: 0% = vehicle wells with enzyme and 100% = no enzyme wells
VHR inh abs: VHR1 phosphatase inhibitors, primary screen, biochemical, absorbance, uHTS | recombinant VHR phosphatase, pNPP absorbance | inhibition, % at 13.3 µM | hit rate 0.52% among 290,000 | AID 1654, 2009; in the data active means inhibition above about 50%
Target sequence (P51452 whole entry, looked up): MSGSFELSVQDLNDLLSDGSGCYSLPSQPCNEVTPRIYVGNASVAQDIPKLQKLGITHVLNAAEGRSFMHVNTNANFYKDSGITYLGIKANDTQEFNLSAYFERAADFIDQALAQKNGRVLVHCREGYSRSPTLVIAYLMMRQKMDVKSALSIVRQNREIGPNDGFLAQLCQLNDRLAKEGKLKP
SSB-PriA inh: inhibitors of Klebsiella pneumoniae PriA binding to SSB C-terminal tail, primary screen, biochemical, AlphaScreen; PriA–SSB C-terminal tail interaction (Klebsiella pneumoniae); AlphaScreen SSBct-PriA binding, biotinylated peptide; inhibition, % at 33 µM; hit rate 0.6% among 430,000; AID 1272365, 2023; in the data active means inhibition mostly above about 37%, no sharp cut-off; inactive means mostly below about 20%;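 further: plate controls were negative control peptide for no effect and reference peptide for full effect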
SARS 3CLpro inh: SARS-CoV 3CLpro protease inhibitors, primary screen, biochemical, quenched FRET; Replicase polyprotein 1ab (Severe acute respiratory syndrome coronavirus), P0C6X7; recombinant SARS-CoV 3CLpro, quenched FRET peptide cleavage; inhibition, % at 6 µM; hit rate 0.14% among 290,000; in the data active means inhibition above about 12%
RecA splice inh: Mtb RecA intein splicing inhibitors, primary screen, biochemical, fluorescence, HTS. hit rate 0.75% among 290,000. cell-free RecA intein splicing. Protein RecA (Mycobacterium tuberculosis (strain ATCC 25618 / H37Rv)), P9WHJ3. inhibition, % (no concentration beside the values); in the data active means inhibition above about 30%;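 further: 0% = vehicle wells and 100% = reference inhibitor control wells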
Active calls of the source: *; . = not tested or not shown; ! = not active in a repeat.

SMILES | CCHFV vOTU inh | VHR inh abs | SSB-PriA inh | SARS 3CLpro inh | RecA splice inh
O=C(CC1SC(=Nc2ccccc2)N(c2ccccc2)C1=O)Nc1ccccc1OC(F)F (centres undefined) | . | . | 1 | . | .
CCOC(=O)C1CCN(C(=O)c2cc3c(OC)c(OC)c(OC)cc3[nH]2)CC1 | -4 | . | 12 | 5 | -1
Cc1ccc(-n2[nH]c(C)c(/C=N/Nc3ccc([N+](=O)[O-])cc3[N+](=O)[O-])c2=O)cc1C | -1 | 50* | . | -3 | 4
O=C(Cc1ccc([N+](=O)[O-])cc1)N/N=C\c1ccc(Br)cc1 | . | . | 2 | . | .
COc1ccc(Cc2cc(NCc3ccccc3)c3ncn(C(C)C)c3c2)cc1 | 5 | . | 66* | . | .
CCOC(=O)c1ccc(NC(=O)c2ccc(N3C(=O)CCC3=O)cc2)cc1 | . | . | -11 | . | .
CCOC(=O)C1=CN(Cc2cccc(F)c2)S(=O)(=O)NC1c1cccc(OC)c1 (centres undefined) | -2 | . | 47* | . | .
CCOc1ccc(-c2noc(-c3ccc(CS(=O)(=O)c4ccc(C)cc4C)o3)n2)cc1OC | . | . | -11 | . | .
Cc1ccc(-n2nc3c(=O)n(CC(=O)NCc4ccc(C)o4)nc(C)c3c2C)cc1 | -5 | 53* | -15 | -4 | 0
O=C(Oc1ccc(Cl)c2cccnc12)c1ccc(F)cc1 | . | . | -12 | . | .
O=S(=O)(NCC1CCN(C2CCCC2)CC1)c1cccc(F)c1 | . | . | -10 | . | .
CCC(C)NC(=O)c1c(N)n(Cc2ccc3c(c2)OCO3)c2nc3ccccc3nc12 (centres undefined) | 16 | 4 | -18 | 0 | 41*
COC1=C(Nc2ccccc2OC)C(=O)c2ccccc2C1=O | 13 | 4 | 68* | 3 | 10
O=C(Nc1nnc(-c2cccnc2)o1)C1CCN(S(=O)(=O)c2ccc(Cl)s2)CC1 | . | . | -10 | . | .
Cn1ccnc1SCc1ccc(O)c2ncccc12 | . | . | 128* | . | .
CCOc1ccc(CCNC(=O)Cn2ccc3cc(S(=O)(=O)N4CCCC4)ccc32)cc1 | 2 | 53* | -15 | 1 | -1
COc1nn(C)cc1C(=O)Nc1cccc(-c2cnc3n2CCC3)c1 | . | . | 3 | . | .
N=c1c2c(ncn1CCCO)Oc1c(ccc3ccccc13)C2c1ccccc1 (centres undefined) | -7 | 9 | 2 | -5 | 10
Cc1cc(C)cc(OCCNS(=O)(=O)c2cc([N+](=O)[O-])ccc2Cl)c1 | . | . | 36* | . | .
CCOc1ccc(-c2[nH]nc3c2C(c2cccnc2)C(C#N)=C(N)O3)cc1 (centres undefined) | 8 | 14 | 5 | -3 | .
CN(C)CCN(C(=O)c1ccc2c(c1)CCCC2)c1nc2cc3c(cc2s1)OCCO3 | 11 | 22 | 51* | 6 | 12
O=C(N=Nc1c(O)[nH]c2c(Br)cc(Br)cc12)c1cc([N+](=O)[O-])cc([N+](=O)[O-])c1 | . | . | 27 | . | .
CCCNC(=O)c1cc(Cl)c(NC(=O)C2=C(C)OCCS2)cc1OC | 16 | 57* | -2 | -7 | 0
O=C(O)c1ccc(Nc2nc(-c3cccnc3)cs2)cc1 | -2 | 53* | -8 | -6 | 0
COc1ccccc1-c1nc(C#N)c(N2CCc3ccccc3C2)o1 | -57 | 7 | 56* | 1 | -2
SMILES | CCHFV vOTU inh | VHR inh abs | SSB-PriA inh | SARS 3CLpro inh | RecA splice inh
CCNC(=O)N1CCN(CC(=O)c2cccs2)CC1 | . | . | -13 | . | .
COc1ccc(-c2ccc(C(c3c(C)[nH][nH]c3=O)c3c(C)[nH][nH]c3=O)o2)c([N+](=O)[O-])c1 | 5 | 25 | 14 | -5 | .
O=C(Nc1nc(-c2ccccn2)cs1)C1CC(=O)N(c2ccc3c(c2)OCCO3)C1 (centres undefined) | 2 | 6 | 78* | -2 | 5
CCOC(=O)c1oc2ccccc2c1NC(=O)c1ccc(C(=O)Nc2c(C(=O)OCC)oc3ccccc23)s1 | . | . | -11 | . | .
CCS(=O)(=O)C1=NN2C(=N)/C(=C\c3ccc(OC(=O)c4ccco4)cc3)C(=O)N=C2S1 | 9 | -5 | -12 | 3 | 33*
Cc1ccc(Cn2nnc3c(=O)[nH]c(C4CCCN(S(=O)(=O)c5ccccc5)C4)nc32)cc1 (centres undefined) | -7 | 51* | -6 | 0 | .
N#CC1(c2ccccc2)CCN(C(=O)[C@@H]2CCCN2c2nc3ccccc3o2)CC1 | . | . | 4 | . | .
CCCCOC(=O)Cn1c(=O)n(CC(=O)OCCCC)c2ccccc21 | 15 | 43 | -15 | 1 | -1
Cc1cc(C)cc(-n2ccnc2SCC(=O)Nc2ccc3c(c2)OCCO3)c1 | 13 | -5 | 45*! | 1 | 7
Nc1ccc(N=Nc2ccccc2O)c(N)c1 | 5 | . | 68* | . | 7
CN(C)CCCN(C(=O)c1cc2cc([N+](=O)[O-])ccc2s1)c1nc2cc3c(cc2s1)OCO3 | . | . | 34 | . | .
O=C(c1ccccc1F)N1CCN(c2ccccc2F)CC1 | -16 | 53* | -14 | 0 | .
O=c1cc(-c2ccccc2)oc2ccccc12 | 2 | . | -12 | . | .
Cc1ccc2cccnc2c1N | 7 | 0 | 7 | 0 | -2
CC(=O)c1cccc(NC(=O)CSc2ccc(-c3ccccn3)nn2)c1 | 9 | 19 | 48*! | -1 | 0
O=c1c2c(nc(SCc3cccc(C(F)(F)F)c3)n1Cc1ccccc1)CCS2 | . | . | -2 | . | .
CC(Oc1ccccc1)C(=O)Nc1nc(CN2CCc3ccccc3C2)cs1 (centres undefined) | . | . | 1 | . | .
CCN(CC(=O)Nc1ccc(NC(C)=O)cc1)C(=O)C(c1ccccc1)c1ccccc1 | 2 | 51* | -8 | 1 | 3
Cc1ccnc(Nc2ccc(NCCNC(=O)Nc3cccc(C(F)(F)F)c3)nn2)c1 | . | . | 32* | . | .
CC(C)(C)c1ccc(NC(=O)NCC2CCN(c3ccncc3)CC2)cc1 | . | . | 7 | . | .
O=c1c2ccccc2nc(/C=C/c2cccnc2)n1Cc1ccccc1 | 5 | 25 | -6 | 12 | 49*
Cc1ccc(-c2onc3ccc(C(=O)/C=C/N(C)C)cc23)cc1 | -9 | -2 | -8 | -3 | 0
O=C(Nc1ccccc1NC(=O)c1ccco1)c1ccco1 | 8 | 20 | 1 | 1 | 0
CN(C)CCCN(C(=O)c1cc2cc([N+](=O)[O-])ccc2s1)c1nc2cc3c(cc2s1)OCCO3 | -8 | . | 46*! | . | 5
CCNC(=O)/C(C#N)=C/c1c(N(Cc2ccccc2)Cc2ccccc2)nc2ccccn2c1=O | 8 | 17 | 6 | 12 | 9
COc1ccccc1NC(=O)Nc1nc(CC(=O)Nc2ccc(N(C)C)cc2)cs1 | 2 | . | 74* | . | 3
FC(F)(F)c1nnc(-c2ccccc2)nc1Oc1ccccc1 | 1 | 16 | -19 | -4 | 5
O=C(CCCSc1ccc(F)cc1)Nc1ccc(-c2nc3ccccc3[nH]2)cc1 | . | . | -16 | . | .
CCCCn1c(NC(=O)c2ccc(Br)o2)c(C(=O)OCC)c2nc3ccccc3nc21 | -65 | 39 | 1 | 3 | -25
Cc1ccn(CC(C)N2Cc3cc(Br)ccc3OCC2=O)n1 (centres undefined) | . | . | -14 | . | .
